Results on 95 compounds are retold here after PubChem BioAssay AID1851 (National Center for Advancing Translational Sciences (NCATS), 2009).

Hit rate of the full screen: of about 16,000 compounds, about 5,800 (36%) were called active. Another 23% or so got no clear call; they are omitted. This is one part of the list. Unmarked numbers belong to inactive results. Calls follow the shape of the dose curve; as a rule, active = well fitted curve in the direction sought with a large enough effect; inconclusive = small, poorly fitted or top-dose-only effect, or effect the other way; inactive = no such curve, though single readings can be large or run the other way.

Usually AC50 stands for the concentration giving half of the maximal activity seen.
% is scaled to controls: 0 for no effect and ±100 for the full control effect.

The target in this experiment is Cytochrome P450 2C19 (Homo sapiens) (UniProt P33261). Briefly: Cytochrome panel assay with activity outcomes. Particulars: recombinant CYP, pro-luciferin dealkylation, luminescence, p450-cyp2c19; series mostly up to 57.1 µM.
Sequence of Cytochrome P450 2C19 (Homo sapiens) (P33261 whole entry, looked up): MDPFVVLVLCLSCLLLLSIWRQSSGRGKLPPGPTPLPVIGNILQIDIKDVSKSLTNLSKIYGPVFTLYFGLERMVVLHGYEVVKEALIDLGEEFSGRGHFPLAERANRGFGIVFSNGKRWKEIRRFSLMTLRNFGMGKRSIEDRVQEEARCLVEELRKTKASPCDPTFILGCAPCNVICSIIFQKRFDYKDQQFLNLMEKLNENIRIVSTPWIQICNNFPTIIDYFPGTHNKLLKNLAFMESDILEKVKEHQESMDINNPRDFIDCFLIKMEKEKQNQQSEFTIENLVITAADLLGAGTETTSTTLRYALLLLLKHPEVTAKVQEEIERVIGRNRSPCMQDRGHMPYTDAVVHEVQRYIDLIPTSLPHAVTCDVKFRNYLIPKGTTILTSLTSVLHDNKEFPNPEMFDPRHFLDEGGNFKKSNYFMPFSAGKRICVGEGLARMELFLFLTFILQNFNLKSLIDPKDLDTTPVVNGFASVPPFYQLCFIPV
In the case of `CCCC(=O)Nc1cc(-c2cn3cccnc3n2)ccc1OC`, the AC50 result is “inactive”.

Regarding `CC(C)OC(=O)C1=C2SCC(=O)N2C(N)=C(C#N)C1`, the AC50 was 2.51 µM (active).

Consider `Cc1c2cccc(Sc3ccccc3)c2c2c3c(cccc13)[S+](c1ccccc1)C2` (stereo not given), for which the AC50 is 0.0631 µM (active).

Consider `COc1ccc(OC)c(NC(=O)[C@H]2CC=CC[C@H]2C(=O)O)c1`, for which the AC50 result is “inactive”.

For `Cc1cc2c(nc1C)CCCN2C[C@@H](O)CN1CCN(C)CC1`, the activity, negative = inhibition was 4.3% [at 11.4 µM].

As for `COc1ccc(NC(=O)C2(c3ccc(NC(=O)c4ccc(OC(C)=O)cc4)cc3)CCCC2)cc1`, the AC50 result is “inactive”.

Take `O=C(CSc1nnc(CNc2ccccc2)o1)N1CCCc2ccccc21`: the AC50 is 4.47 µM (active).

For `Oc1oc(-c2ccccc2)nc1C=Nc1ccccc1`, the AC50 was 3.98 µM (active).

Consider `CCS(=O)(=O)N1CCC(C(=O)NCc2ccco2)CC1`, for which the AC50 entry is “inactive”.

Regarding `COc1ccc(-n2ccnc2SCC(=O)Nc2ccc(OC)cc2OC)cc1`, the AC50 was 1.41 µM (active).

Consider `O=c1cc(-c2ccc(O)cc2)oc2cc(O)cc(O)c12`, for which the AC50 was 7.94 µM (active).

Consider `CCC(C(=O)NC(C)(C)C)N(C(=O)Cn1nnc(-c2cccs2)n1)c1cnc2ccccc2c1` (stereo not given), for which the AC50 is 31.6 µM (active).

As for `Cc1ncc([N+](=O)[O-])n1CC(=O)NCc1ccccc1`, the AC50 result is “inactive”.

`Cc1[nH]n2c(=O)c3c(nc2c1-c1cccc2ccccc12)CCC3`: the AC50 is 8.91 µM (active).

As for `O=C(O)c1cccnc1C(=O)O`, the AC50 result was “inactive”.

As for `CNC(=O)/C=C1\NC(C)(C)Cc2c1ccc1ccccc21`, the AC50 is 2.51 µM (active).

For `O=C(OCC(=O)c1cccs1)c1cccc(C(=O)OCC(=O)c2cccs2)n1`, the AC50 is 17.8 µM (active).

On to `CCOC(=O)c1c(NC(=O)/C=C/c2ccc3c(c2)OCO3)sc(C)c1CC`, for which the AC50 is 5.01 µM (active).

Regarding `COc1cc(NC(=O)Cc2c(C(=O)O)[nH]c3ccccc23)cc(OC)c1OC`, the AC50 result was “inactive”.

Turning to `O=C1C=C(NCC2CCCO2)C2(CCCCC2)O1` (stereo not given), the AC50 entry is “inactive”.

For `COc1cccc(CSCC(=O)O)c1`, the activity, negative = inhibition was -7.72% [at 11.4 µM].

Turning to `Cc1cc(NC(=O)c2ccccc2Cl)c(C(C)C)cc1O`, the AC50 is 3.98 µM (active).

`Nc1nc(-c2ccccc2)cc(-c2ccccc2O)n1`: the AC50 is 10 µM (active).

Regarding `CCN(CC)CCN1C(=O)C(=O)/C(=C(/O)c2ccc(OC)cc2)C1c1cccs1` (stereo not given), the half-maximal activity concentration (AC50) was 14.1 µM (active).

Regarding `[O-][n+]1c(CN2CCCCC2)nc2cccc3c2c1-c1ccccc1-3`, the activity, negative = inhibition was 9.09% [at 11.4 µM].

`CCOC(=O)c1cnc(SCCc2ccccc2)nc1N`: the AC50 is 7.94 µM (active).

Regarding `Cc1cc(C(C)(C)C)cc(C)c1CC1=NCCN1`, the activity, negative = inhibition is -32.4% [at 25.6 µM].

For the compound `Cc1ccc(Nc2ccc(-n3ccnc3)nn2)cc1C`, the AC50 is 0.0501 µM (active).

For the compound `NC([N-]/N=C/c1ccccn1)=[S]=[Fe].O=S(=O)(O)O`, the activity, negative = inhibition is -35.2% [at 11.4 µM].

With `COc1ccc(-c2nc3cnc(Nc4cccc(OC)c4)nc3n(Cc3cccs3)c2=O)cc1`, the AC50 result was “inactive”.

With `c1ccc(-c2nc(N3CCCCCC3)nc(-n3ccnc3)n2)cc1`, the AC50 was 2 µM (active).

Consider `C/C(=N/NC(=O)c1ccc(C)s1)c1cccc(NC(=O)COc2ccc(Cl)cc2C)c1`, for which the AC50 is 3.16 µM (active).

`N#Cc1ccc(C(c2nnnn2Cc2ccccc2)N2CCCC2)cc1` (stereo not given): the AC50 was 11.2 µM (active).

For the compound `CCCCCCCCCCCCCCC/C=C\[C@H](O)[C@@H](NC(=O)CCCCCCCCCCCCC)OC` (tested in a mixture with another compound), the AC50 entry was “inactive”.

`CC(N)=NCCCC[C@H](N)C(=O)O`: the AC50 result is “inactive”.

`CCC(C(=O)N1CCOCC1)n1c(C(=O)OC)cc2occc21` (stereo not given): the AC50 was 5.01 µM (active).

As to `O=c1c(-c2ccc(Cl)cc2)nc2cncnc2n1Cc1ccccc1Cl`, the AC50 is 3.98 µM (active).

With `NNC(=O)c1ccncc1`, the AC50 result was “inactive”.

Regarding `CCOc1ccc(C(=O)NC(=S)N(Cc2ccccc2)Cc2ccccc2)cc1`, the AC50 is 8.91 µM (active).

As to `Cc1nn(-c2ccccc2)c(N2CCCCC2)c1/C=N/O`, the AC50 result was “inactive”.

Take `FC(F)(F)c1cccc(-c2nc3nc(Cl)c(Cl)nc3[nH]2)c1`: the activity, negative = inhibition is -19.6% [at 11.4 µM].

As to `Cc1ccc(C)c(S(=O)(=O)NC(C)C(=O)Nc2ccc(-c3nc4ccccc4s3)cc2)c1` (stereo not given), the AC50 entry was “inactive”.

In the case of `O=C(Nc1ccccc1)N1CCCC2(CCNCC2)C1`, the AC50 entry was “inactive”.

On to `CSc1ccc(Cl)c(C(=O)NCCOc2cc(C)ccc2C(C)C)c1`, for which the AC50 is 5.01 µM (active).

Consider `CCCCC(=O)Nc1ccc(C(=O)NNC(=O)CCc2ccccc2)cc1`, for which the AC50 entry is “inactive”.

On to `Cc1ccccc1-c1ccc2ncnc(N(C)C)c2c1`, for which the AC50 was 7.94 µM (active).

Turning to `COc1ccc(C(C(=O)NC2CCCC2)N(Cc2ccc(F)cc2)C(=O)c2ccn[nH]2)cc1OC` (stereo not given), the AC50 is 10 µM (active).

In the case of `Cc1cnc(CNc2ncncc2-c2ccoc2)cn1`, the AC50 entry was “inactive”.

With `Cc1ccc(OCC(=O)NNC(=O)CCc2ccccc2)cc1`, the AC50 result is “inactive”.

With `O=C(CC1C(=O)N(c2ccc(Cl)cc2)C(=S)N1CCc1ccncc1)Nc1ccc(F)cc1` (stereo not given), the AC50 is 0.02 µM (active).

`CC(=O)Nc1ccc(NC2=Nc3ccccc3N3C2=Nc2c(c(C)nn2-c2ccccc2)C3c2ccccc2)cc1` (stereo not given): the AC50 was 2 µM (active).

Take `C=C[C@H](N)CCC(=O)O`: the AC50 entry is “inactive”.

Take `O=C(NCc1cccnc1)c1sc2cc(Cl)ccc2c1Cl`: the AC50 is 2 µM (active).

For the compound `c1cn(-c2ccnc(-c3ccc4c(c3)OCO4)n2)cn1`, the AC50 was 10 µM (active).

`CON(c1nc(N(C)C)nc(N(C)C)n1)S(=O)(=O)c1ccccc1Cl`: the AC50 is 4.47 µM (active).

Consider `Cc1ccc(N=Nc2c(O)ccc3cc(S(=O)(=O)O)ccc23)cc1`, for which the activity, negative = inhibition was 6.68% [at 11.4 µM].

As to `CC1(C)CC(=O)c2cnc(N)nc2C1`, the AC50 entry is “inactive”.

In the case of `O=C(COc1ccc2ccccc2c1Br)NNC(=O)Nc1ccccc1`, the AC50 was 3.55 µM (active).

Consider `CCCCOC(=O)C1=C(C)Nc2ncnn2C1c1cc(OC)ccc1OC` (stereo not given), for which the AC50 is 20 µM (active).

For `COc1cccc(-c2nccc(NC3CCNCC3)n2)c1`, the AC50 result was “inactive”.

As to `CC(C)CN1CCC2(CC1)CCN(C(=O)c1csnn1)CC2`, the AC50 entry is “inactive”.

Turning to `C[C@H](CO)NC(=O)[C@H](C)[C@H]1C[C@]1(C)[C@H](NC(=O)OCc1ccccc1)c1ccccc1`, the AC50 is 0.631 µM (active).

For the compound `Cc1ccccc1NS(=O)(=O)c1ccc2[nH]cc(C(=O)N(C)Cc3ccco3)c(=O)c2c1`, the AC50 is 25.1 µM (active).

As to `N#Cc1cccc(-c2nc(NCc3ccccc3)c3ccccc3n2)c1`, the AC50 is 6.31 µM (active).

For the compound `C1=C(CN2CCOCC2)COc2c1cccc2OC[C@@H]1CNCCO1`, the AC50 result is “inactive”.

Regarding `N#Cc1cc(-c2ccccc2)cnc1Sc1ccc(Cl)cc1`, the AC50 is 4.47 µM (active).

Take `CO[C@@H]1/C=C\O[C@]2(C)Oc3c(C)c(O)c4c(O)c(cc(O)c4c3C2=O)NC(=O)/C(C)=C\C=C/[C@H](C)[C@@H](O)[C@H](C)[C@H](O)[C@H](C)[C@H](OC(C)=O)[C@@H]1C`: the activity, negative = inhibition was -13.1% [at 11.4 µM].

In the case of `CC(=O)Nc1ccc(S(=O)(=O)NC2(C(F)(F)F)NC(=O)N(c3ccc(Cl)cc3)C2=O)cc1` (stereo not given), the AC50 result was “inactive”.

For the compound `COc1ccc(Nc2ncnc3sc(-c4ccccc4)cc23)cc1`, the AC50 was 3.16 µM (active).

With `Cn1c(=O)c(CCc2ccccc2)nc2cnc(Oc3ccccc3)nc21`, the AC50 is 25.1 µM (active).

With `Clc1ccccc1C(Nc1cnccn1)Nc1cnccn1`, the activity, negative = inhibition was 12% [at 11.4 µM].

With `CCSC1=C(C#N)C2(CCCCC2)C(C#N)=C(N)N1`, the half-maximal activity concentration (AC50) is 5.01 µM (active).

In the case of `Cc1ccccc1CSc1nccn1-c1ccccc1`, the AC50 is 0.631 µM (active).

On to `COc1ccc2[nH]cc(CCNc3ncnc4ccc(-c5cccc(C#N)c5)cc34)c2c1`, for which the AC50 was 7.94 µM (active).

In the case of `COc1ccccc1N1CCN(Cc2cc(=O)n3ccsc3n2)CC1`, the AC50 was 17.8 µM (active).

As for `CN(C)CCC=C1c2ccccc2C=Cc2ccccc21`, the AC50 entry was “inactive”.

Regarding `C=CCNc1nc(SCC=C)nc2ccsc12`, the AC50 is 8.91 µM (active).

With `COc1cc(OC)cc(C(=O)Nc2ccccc2C(=O)N2CCCC2)c1`, the concentration at half-maximal activity (AC50) was 28.2 µM (active).

With `O=C1c2ccccc2C(=O)N1CCCSc1ccccc1`, the AC50 is 0.631 µM (active).

Turning to `COc1ccc2c(c1)C(=NN)c1cc(OC)ccc1-2`, the AC50 was 8.91 µM (active).

Turning to `COC(=O)N1CCC2(CC1)CCN(c1ccncc1)CC2`, the AC50 entry is “inactive”.

Regarding `O=C(c1ccncc1)N1CCC2(CCN(Cc3ccncc3)CC2)CC1`, the AC50 entry was “inactive”.

Take `COC(=O)c1cc(C#N)c(Oc2ccc(OC)cc2)nc1C`: the AC50 is 17.8 µM (active).

For the compound `O=C1/C(=C\c2ccccn2)SC(=S)N1Nc1ncc(C(F)(F)F)cc1Cl`, the AC50 was 7.94 µM (active).

As to `O=c1cnc2cnc(N3CCOCC3)nc2n1C[C@H]1CCCO1`, the AC50 result is “inactive”.

`O=C(NCc1ccc2c(c1)OCO2)C1CC(c2cccc(Br)c2)=NO1` (stereo not given): the concentration at half-maximal activity (AC50) was 11.2 µM (active).

For `CCOCc1cnc(C)nc1NCC(=O)c1c(C)[nH]c2ccccc12`, the AC50 entry was “inactive”.

Take `CCc1ccc(CSc2nccn2-c2ccccc2)cc1`: the AC50 is 1.58 µM (active).

On to `CN1CCC2(CC1)CCN(C(=O)c1ccncc1)CC2`, for which the AC50 entry is “inactive”.

Regarding `CC(C)[C@]1(Cl)CC[C@@H]2[C@]3(C)CCC[C@@](C)(C(=O)O)[C@H]3C[C@H](Cl)[C@@]2(Cl)[C@H]1Cl`, the activity, negative = inhibition was -28.4% [at 11.4 µM].

For the compound `O=C(c1ccccc1)c1ccc2nc(-c3ccc(NC(=O)c4ccccc4Br)cc3)[nH]c2c1`, the AC50 is 5.62 µM (active).

In the case of `CN(C)c1nccc(N(Cc2ccccc2)Cc2ccccc2)c1C#N`, the AC50 is 4.47 µM (active).

Consider `CO[C@H]1COC(=O)C/C=C\[C@H](C)[C@@H](OC)COC(=O)[C@H](C)COC(=O)C/C=C\[C@@H]1C`, for which the activity, negative = inhibition was 9.22% [at 11.4 µM].

As to `Cc1ccc(C(=O)c2cn(-c3ccc(F)c(Cl)c3)nn2)cc1`, the AC50 result was “inactive”.

With `COc1ccccc1CN1CCCC2(CCN(C(C)=O)CC2)C1`, the AC50 result was “inactive”.
